Screens as filed in PubChem BioAssay.
BJeLR lethal = MLPCN primary cell-based screen for lethality selective to Ras in HRASV12 cells; BJeLR (HRASV12) viability, CellTiter-Glo ATP luminescence, 48 h; inhibition, % (no concentration beside the values); 300,000 tested, 0.17% active; in the data active means inhibition above about 50%
RecA intein inh = Mtb RecA intein splicing inhibitors, primary screen, biochemical, fluorescence, HTS; AID 2221, 2009; cell-free RecA intein splicing; inhibition, % (test concentration not listed); 290,000 tested, 0.75% active; Protein RecA (Mycobacterium tuberculosis (strain ATCC 25618 / H37Rv)), P9WHJ3; in the data active means inhibition above about 30%
Target sequence (P9WHJ3 whole entry, looked up): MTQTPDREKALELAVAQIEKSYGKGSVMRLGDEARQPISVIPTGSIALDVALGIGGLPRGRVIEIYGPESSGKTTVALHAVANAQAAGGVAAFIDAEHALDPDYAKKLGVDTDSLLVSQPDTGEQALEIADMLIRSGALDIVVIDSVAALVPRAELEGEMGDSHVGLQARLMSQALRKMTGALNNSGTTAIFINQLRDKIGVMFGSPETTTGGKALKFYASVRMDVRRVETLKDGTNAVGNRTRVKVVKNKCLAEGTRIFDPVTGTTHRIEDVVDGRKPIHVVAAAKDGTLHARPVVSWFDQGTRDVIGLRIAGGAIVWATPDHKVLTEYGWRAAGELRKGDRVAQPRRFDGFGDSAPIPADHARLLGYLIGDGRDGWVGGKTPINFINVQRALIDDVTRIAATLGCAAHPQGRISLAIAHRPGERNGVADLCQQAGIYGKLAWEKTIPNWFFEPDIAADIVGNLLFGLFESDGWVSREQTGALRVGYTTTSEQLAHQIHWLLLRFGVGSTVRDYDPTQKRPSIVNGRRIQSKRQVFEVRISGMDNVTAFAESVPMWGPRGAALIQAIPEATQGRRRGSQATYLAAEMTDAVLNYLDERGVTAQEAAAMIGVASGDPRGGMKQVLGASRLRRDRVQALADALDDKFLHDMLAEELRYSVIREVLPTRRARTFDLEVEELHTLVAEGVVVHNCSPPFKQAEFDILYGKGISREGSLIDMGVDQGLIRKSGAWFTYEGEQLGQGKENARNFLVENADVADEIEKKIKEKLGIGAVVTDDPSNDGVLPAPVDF
PrPC surface inh = inhibitors of human cell surface prion protein PrPC, primary screen, cell-based, TR-FRET. AID 720596, 2013. TR-FRET read-out. inhibition, % at 13.8 µM. 370,000 tested, 0.43% active; in the data active means inhibition above about 24%
GDH-TPI counter = GDH-TPI coupling enzyme inhibitors, primary screen, artefact control for M. tuberculosis FBA inhibitor project, biochemical, absorbance, full deck; GDH-TPI coupled enzyme counterscreen, NADH absorbance; 360,000 tested, 1.2% active; inhibition, % at 4.8 µM; in the data active means inhibition above about 30%
Mtb FBA inh = Mtb FBA enzyme inhibitors, primary screen, biochemical, fluorescence, strain H37Rv | Fructose-bisphosphate aldolase (Mycobacterium tuberculosis (strain ATCC 25618 / H37Rv)), … | purified M. tuberculosis FBA, fluorescence read-out | inhibition, % at 1 µM | 360,000 tested, 2.3% active; in the data active means inhibition above about 27%
Large screens that a line does not name were inactive; ! = a repeat was not active. Only some compounds are listed: those with a hit (about 4.2% of all), similar ones and a draw of the others.

COc1ccc2c(c1)sc(N)[n+]2Cc1cc(C)cc2cccnc12	BJeLR lethal 52
COc1ccc(-c2cc3ccc(OCC(N)=O)cc3oc2=O)cc1OC	GDH-TPI counter 31.9
COC(=O)[C@]12C[C@H](CC(=O)NCc3cccs3)C(=O)N(Cc3ccc(Cl)cc3Cl)C1=C[C@H](COCc1ccccc1)O[C@@H]2C	none (no result: BJeLR lethal, RecA intein inh, GDH-TPI counter, Mtb FBA inh)
CCOc1ccccc1N=c1oc2cc(O)ccc2cc1C(=O)NCC1CCCO1 (stereo not given)	Mtb FBA inh 166 (no result: RecA intein inh)
COc1ccccc1N1CCN(C(=O)CSc2ncccc2-c2nc3ccccc3[nH]2)CC1	Mtb FBA inh 27.1
CC(=O)c1ccc(NS(=O)(=O)c2ccc(N/C=C/C(=O)c3ccc(F)cc3)cc2)cc1	GDH-TPI counter 60.8
O=C(N/N=C/c1ccc(Br)s1)c1c[nH]c2ccccc12	GDH-TPI counter 39.7
O=C(NC1CCCCN(Cc2ccc(Cl)cc2)C1=O)c1ccc(-c2ccccc2)cc1 (stereo not given)	none (no result: BJeLR lethal, RecA intein inh, GDH-TPI counter, Mtb FBA inh)
O=C1Nc2ccccc2C1=Nc1ccc2[nH]c3ccccc3c2c1	Mtb FBA inh 41 (no result: BJeLR lethal, RecA intein inh)
COc1ccc(N2CCN(C(=O)CSc3ncccc3-c3nc4ccccc4[nH]3)CC2)cc1	none (no result: PrPC surface inh)
CCn1cc(C(=O)N2CCN(c3ccc(C(C)=O)cc3)CC2)c2cc(OC)c(OC)cc2c1=O	GDH-TPI counter 36.0 (no result: RecA intein inh)
Cc1c(C(=O)NCCCN2CCCCC2)oc2ccc3c(c12)C(O)CC1(CCCCC1)O3 (stereo not given)	none
O=C(c1c[nH]c2ccc(S(=O)(=O)N3CCC4(CC3)OCCO4)cc2c1=O)N1CCOCC1	none
COC(=O)[C@]12C[C@H](CC(=O)NCC34CC5CC(CC(C5)C3)C4)C(=O)N(Cc3cccc4ccccc34)C1=C[C@H](C(C)(C)C)O[C@@H]2C	none (no result: BJeLR lethal, RecA intein inh, GDH-TPI counter, Mtb FBA inh)
Cc1c(CC(=O)NCCCCCC(=O)O)c(=O)oc2c(C)c3oc4c(c3cc12)CCCC4	none
CO/N=C1\CCn2c1c(C)c1ccccc12	GDH-TPI counter 31
CCCn1c2c(c(O)c(C(=O)Nc3ncccc3O)c1=O)CCCC2	GDH-TPI counter 34
O=C(Nc1c(-c2ccccc2)nc2ncccn12)c1ccc(F)cc1	none (no result: BJeLR lethal, RecA intein inh, GDH-TPI counter, Mtb FBA inh)
CC[C@@H](NS(=O)(=O)c1ccc(C)cc1)C(=O)Oc1ccc2c3c(c(=O)oc2c1)CCC3	Mtb FBA inh active
C#CCN(Cc1ccco1)C(=O)c1nnc2c3ccccc3n(S(=O)(=O)c3ccc(C)cc3)c2n1	none (no result: BJeLR lethal, RecA intein inh, GDH-TPI counter, Mtb FBA inh)
CCCC(=O)N(Cc1cc(=O)[nH]c2ccccc12)c1cccc(C)c1	none
O=c1oc2c(CN3CCCCC3)c(O)ccc2cc1-c1nc2ccccc2[nH]1	none (no result: BJeLR lethal, RecA intein inh)
Cc1c(C(=O)Nc2nccs2)sc2nc(-c3cccs3)cc(C(F)(F)F)c12	none
Clc1ccccc1CN1CCN(/N=C/C=C/c2ccco2)CC1	GDH-TPI counter 42
CCCc1[nH]nc2c1C(c1ccc(OC(=O)N3CCOCC3)cc1)C(C#N)=C(N)O2 (stereo not given)	RecA intein inh 48
CCN(CCNC(=O)[C@H]1C=C(OC)C(=O)C[C@H](c2ccccc2)[C@H]1C)C(C)=O	none (no result: BJeLR lethal, RecA intein inh, GDH-TPI counter, Mtb FBA inh)
C/C(=N/NC(=O)c1ccncc1)c1ccccc1	none
O=C1NC2=C(CCc3ccccc32)C(c2ccccc2)N1 (stereo not given)	RecA intein inh 47
COc1ccc(C=NNC(=S)NN=Cc2ccc(OC)c(OC)c2)cc1OC	GDH-TPI counter 63.8 (no result: BJeLR lethal, RecA intein inh)
CC(C)(C)OC(=O)c1c(N)n(Cc2ccco2)c2nc3ccccc3nc12	Mtb FBA inh 114
O=C(NC1=N[C@@]2(C=C3CCCCC3n3c(=O)n(-c4ccccc4)c(=O)n32)CN1Cc1ccccc1)c1ccccc1 (stereo not given in full)	none (no result: BJeLR lethal, RecA intein inh, GDH-TPI counter, Mtb FBA inh)
C[C@H]1/C=C/CC(=O)N[C@@H](c2ccc3ccccc3c2)[C@@H](C)/C=C/CC(=O)N[C@H]1c1ccc2ccccc2c1	none (no result: BJeLR lethal, RecA intein inh, GDH-TPI counter, Mtb FBA inh)
CC(=O)Oc1ccc2c(=O)c(/C=N/c3cc(=O)[nH]c(=S)[nH]3)coc2c1	GDH-TPI counter 54
COc1ccc(/C=C/C(=O)Nc2cccc(S(=O)(=O)NC3=NCCCCC3)c2)cc1OC	GDH-TPI counter 35 (no result: BJeLR lethal, RecA intein inh)
Cc1ccc(S(=O)(=O)C(C#N)c2nc3ccccc3nc2N2CCCC2)cc1 (stereo not given)	Mtb FBA inh 128
Cc1cccn2c(=O)c3cc(C(=O)NCCN4CCOCC4)n(C)c3nc12	Mtb FBA inh 121.3
COc1ccc2nc(NC(=O)c3ccoc3C)sc2c1	BJeLR lethal 75.4
COc1ccc(NC(=O)Nc2ccccc2OC)cc1	none
CN(C)c1ccc(/C=N/Nc2cccc(C(=O)O)c2)cc1	GDH-TPI counter 37
NC(=N\N=Cc1ccco1)/C(N)=N/N=Cc1ccco1	GDH-TPI counter 58.1 (no result: BJeLR lethal, RecA intein inh)
Cc1c(CC(=O)NCCCCCC(=O)O)c(=O)oc2cc3c(cc12)CCC(C)(C)O3	Mtb FBA inh 187
Cc1cccc2sc(N(CCN(C)C)C(=O)/C=C/c3cccs3)nc12	none
Cc1ccc(-c2cc(C(=O)O)c3ccccc3n2)s1	Mtb FBA inh active
CCNC(=O)CCc1nc(-c2ccc(C(C)C)cc2)no1	none (no result: BJeLR lethal, RecA intein inh, GDH-TPI counter, Mtb FBA inh)
CN(C)CCCN(C(=O)/C=C/c1cccs1)c1nc2c(F)cccc2s1	GDH-TPI counter 37
O=C1NC(=O)N(CC2CCCO2)C(=O)/C1=C/c1cccs1 (stereo not given)	none
COc1ccc(N=c2oc3cc(O)ccc3cc2C(=O)NCC2CCCO2)c(OC)c1 (stereo not given)	GDH-TPI counter 32, Mtb FBA inh active
Cc1ccc(NC(=O)[C@@H]2CCCN2S(=O)(=O)c2cccc3cccnc23)c(C)c1	none (no result: BJeLR lethal, RecA intein inh, GDH-TPI counter, Mtb FBA inh)
C/C(=C\C=C\c1ccccc1)C(=O)c1c(C)cc(C)[nH]c1=O	GDH-TPI counter 47.4
O=C(c1cnc2ccccc2n1)N1CCN(c2ccc(C(F)(F)F)cn2)CC1	GDH-TPI counter 31
N/C(=N\N=C\c1ccco1)SC1CC(=O)N(c2ccc(C(=O)O)cc2)C1=O (stereo not given)	GDH-TPI counter 45.0
Cc1cc(=O)n2c3ccccc3n(CC(O)CN3CCCCC3)c2c1C#N (stereo not given)	GDH-TPI counter 50.0
CC(C)(C)c1csc(NC(=O)c2c(F)c(F)c(F)c(F)c2F)n1	RecA intein inh 31
Cc1ccc(NC(=S)NC(=O)c2ccc(-c3ccc(Cl)cc3)o2)c(O)c1	none
C=CCN1[C@H](C#N)[C@@H](c2ccc(C#Cc3cccnc3)cc2)[C@H]1CO	none (no result: BJeLR lethal, RecA intein inh, GDH-TPI counter, Mtb FBA inh)
CN1C2=NC(c3ccccc3)CC(=O)N2/C(=C\c2ccccc2)C1c1ccccc1C(F)(F)F (stereo not given)	none (no result: BJeLR lethal, RecA intein inh, GDH-TPI counter, Mtb FBA inh)
COc1ccc(-n2c(=O)c3ccccc3c3ccccc3c2=O)cc1	RecA intein inh 31.0
N#C/C(=C\c1ccc(O)cc1)C(=O)O	GDH-TPI counter 34.7! (no result: BJeLR lethal, RecA intein inh)
COc1ccccc1/C=C/C=C1\Oc2c(ccc(O)c2CN(C)C)C1=O	none
